About 1,000 (1.4%) of roughly 69,000 compounds showed an effect of 50% or more. The sample holds strong results, similar compounds and a random draw of the others, so the mix is not that of the screen.
System: Leishmania donovani
Assay: Leishmania intramacrophage assay
Format: functional, organism-based
Design: scale not given: in the data most compounds retested in dose-response had high values

Structure (SMILES): CCn1nccc1CNC(=O)C1CCCO1 (stereo unspecified)
- Percent Effect (30.3 µM, […]): 2.08%

Structure (SMILES): CNc1oc(-c2ccc(OC)c(S(=O)(=O)N3CCCC3)c2)nc1C#N
- Percent Effect (30.3 µM, […]): 16.63%

Structure (SMILES): CC(=O)N1CCC2(CC1)CC(NS(C)(=O)=O)c1ccccc1O2 (stereo unspecified)
- Percent Effect (30.3 µM, […]): 6.966%

Structure (SMILES): O=C(NCc1cccs1)c1nc2c(o1)CN(c1ncccn1)C2
- Percent Effect (30.3 µM, […]): 27.75%

Structure (SMILES): CCn1c(CC2CCN(C(=O)c3ccnn3C)CC2)n[nH]c1=O
- Percent Effect (30.3 µM, […]): 15.21%

Structure (SMILES): Cc1csc(CNC(=O)NCC(O)c2cccc(Cl)c2)n1 (stereo unspecified)
- Percent Effect (30 µM, 30.03 µM): 17.1%

Structure (SMILES): CCCN(C(=O)c1csnn1)C1CCCN(Cc2ccccc2)C1 (stereo unspecified)
- Percent Effect (30.3 µM, […]): 11.65%

Structure (SMILES): COCCN1CCC2(CC1)CC(N1CCOCC1)c1cc(C)ccc12.O=C(O)C(F)(F)F.O=C(O)C(F)(F)F (stereo unspecified)
- Percent Effect (30.3 µM, […]): 13.44%

Structure (SMILES): CC(=O)N1CCC2(CC1)CC(N1CCOCC1)c1ccc(C)cc12.O=C(O)C(F)(F)F (stereo unspecified)
- Percent Effect (30.3 µM, […]): 29.16%

Structure (SMILES): COCCN1CCC2(CC1)CC(N1CCOCC1)c1ccc(C)cc12.O=C(O)C(F)(F)F.O=C(O)C(F)(F)F (stereo unspecified)
- Percent Effect (30.3 µM, […]): 56.38%

Structure (SMILES): COc1ccc(C(=O)Nc2c(C(=O)N(C)C)nn(C)c2C)cc1
- Percent Effect (30.3 µM, […]): 25.81%

Structure (SMILES): O=C1CC(c2ccsc2)c2snc(C(=O)O)c2N1 (stereo unspecified)
- Percent Effect (30.3 µM, […]): 9.625%

Structure (SMILES): Cc1ccc(-c2nnc(SCC(=O)O)n2-c2ccc(C)cc2)cc1
- Percent Effect (30 µM, 30.03 µM): 5.804%

Structure (SMILES): CNc1cc(C)nc(NC2CCCN(C3Cc4ccccc4C3)C2)n1 (stereo unspecified)
- Percent Effect (30.3 µM, […]): 32.54%

Structure (SMILES): Cc1ccc(NC2CCCN(C3Cc4ccccc4C3)C2)nn1 (stereo unspecified)
- Percent Effect (30.3 µM, […]): 23.72%

Structure (SMILES): CNc1nc(C)cc(NC2CCCN(C3Cc4ccccc4C3)C2)n1 (stereo unspecified)
- Percent Effect (30.3 µM, […]): 58.16%

Structure (SMILES): CN1CCN(C2CCN(Cc3nnc(C(C)(C)C)o3)CC2)C1=O
- Percent Effect (30 µM): 6.935%

Structure (SMILES): COc1cc(CNCCc2nc(C)cs2)cc2c1OCCO2.Cl
- Percent Effect (30 µM, 30.03 µM): 9.472%

Structure (SMILES): COc1cccc(CN(C)C(C)c2ccco2)c1OCCn1ccnc1 (stereo unspecified)
- Percent Effect (30.3 µM, […]): 23.12%

Structure (SMILES): CCCN(CC(=O)NC)C(=O)c1ccc(-c2nc(C)cs2)cc1
- Percent Effect (30.3 µM, […]): 37%

Structure (SMILES): CCCN(CC(=O)N(C)C)C(=O)c1ccc(-c2nc(C)cs2)cc1
- Percent Effect (30.3 µM, […]): 65.78%

Structure (SMILES): CCN(CC(=O)N(C)C)C(=O)c1ccc(-c2nc(C)cs2)cc1
- Percent Effect (30.3 µM, […]): -16.68%

Structure (SMILES): Cc1cc(C2CCCN2Cc2cc(=O)n(C)c(=O)n2C)on1 (stereo unspecified)
- Percent Effect (30 µM, 30.03 µM): -11.72%

Structure (SMILES): COc1ccc(S(=O)(=O)NCCCc2nnc3nc(C)cc(C)n23)cc1
- Percent Effect (30.3 µM, […]): 5.677%

Structure (SMILES): CC(C)n1cnnc1SCCN(C)c1ccccc1
- Percent Effect (30.3 µM, […]): -1.184%

Structure (SMILES): CN(C)CCN(C)C(=O)Cn1cccc2cc(-c3ccc(F)cc3)nc1-2
- Percent Effect (30.3 µM, […]): 78.9%

Structure (SMILES): COc1ccc(-c2cc3cccn(CC(=O)N4CCOCC4)c-3n2)cc1
- Percent Effect (30.3 µM, […]): 23.65%

Structure (SMILES): O=C(Cn1cccc2cc(-c3ccc(F)cc3)nc1-2)N1CCC(O)CC1
- Percent Effect (30.3 µM, […]): 2.575%

Structure (SMILES): CC(C)(C)c1ncc2c(n1)CN(c1cc(NCCO)nc(N)n1)C2
- Percent Effect (30.3 µM, […]): 34.79%

Structure (SMILES): O=C(C1CC(=O)N(c2n[nH]c3cc(Br)ccc23)C1)N1CCOCC1 (stereo unspecified)
- Percent Effect (30.3 µM, […]): -3.266%

Structure (SMILES): CC(C)CCNC(=O)c1ccc(Cl)c(NS(C)(=O)=O)c1
- Percent Effect (30.3 µM, […]): 6.444%

Structure (SMILES): O=C(Cc1ccsc1)N1C[C@@H]2CN(Cc3ccoc3)CCO[C@@H]2C1.O=C(O)C(F)(F)F
- Percent Effect (30 µM, 30.03 µM): 9.64%

Structure (SMILES): COCCN(C)C(=O)c1ccc(OC)cc1O
- Percent Effect (30 µM, 30.03 µM): -17.55%

Structure (SMILES): COc1ccc(OCCN(C)C(=O)c2ccc(OC)cc2O)cc1
- Percent Effect (30.3 µM, […]): 55.32%

Structure (SMILES): COCCCNC(=O)CN(C)C(=O)c1ccc(OC)cc1O
- Percent Effect (30 µM): 24.99%

Structure (SMILES): CCN(C)C(=O)CN1CCC(c2cc(N3CCOCC3)nc(C)n2)CC1
- Percent Effect (30.3 µM, […]): -1.668%

Structure (SMILES): NC(=O)NCCC(=O)N1CCC(c2cc(Cc3ccccc3)n[nH]2)CC1
- Percent Effect (30.3 µM, […]): -20.51%

Structure (SMILES): Nc1nccc(N2CCC(c3cc(Cc4ccccc4)n[nH]3)CC2)n1
- Percent Effect (30.3 µM, […]): 63.85%

Structure (SMILES): Nc1nc(O)cc(N2CCC(c3cc(Cc4ccccc4)n[nH]3)CC2)n1
- Percent Effect (30.3 µM, […]): 4.937%

Structure (SMILES): Nc1cc(N2CCC(c3cc(Cc4ccccc4)n[nH]3)CC2)ccn1
- Percent Effect (30.3 µM, […]): 96.12%

Structure (SMILES): Cc1cc(CN2CCC(c3cc(Cc4ccccc4)n[nH]3)CC2)[nH]n1
- Percent Effect (30.3 µM, […]): 26.02%

Structure (SMILES): Cc1ccc(N2CCC(c3cc(Cc4ccccc4)n[nH]3)CC2)nn1
- Percent Effect (30.3 µM, […]): 15.09%

Structure (SMILES): COc1ccc(CN2CCCCC2c2n[nH]cc2-c2cc(C)no2)cc1.Cl (stereo unspecified)
- Percent Effect (30.3 µM, […]): -16.67%

Structure (SMILES): CCn1ncc2c1CCCC2NCc1cc(OC)cc(OC)c1 (stereo unspecified)
- Percent Effect (30 µM): 1.972%

Structure (SMILES): Cc1nccc(CNC(=O)NCCOc2ccc(F)c(F)c2)n1
- Percent Effect (30 µM, 30.03 µM): 3.237%

Structure (SMILES): Cc1cc(CNC(=O)NCCOc2ccc(F)c(F)c2)on1
- Percent Effect (30.3 µM, […]): 0.6606%

Structure (SMILES): Cc1nc(C2(O)CCCNCC2)sc1CCOc1ccc(F)cc1.Cl (stereo unspecified)
- Percent Effect (30.3 µM, […]): 8.294%

Structure (SMILES): Cc1nc(C2(O)CCCNCC2)sc1CCOc1ccc(F)c(F)c1.Cl (stereo unspecified)
- Percent Effect (30.3 µM, […]): 85.82%

Structure (SMILES): CC1(C(=O)NCc2cccnc2Oc2ccc(F)c(F)c2)CCCNC1 (stereo unspecified)
- Percent Effect (30.3 µM, […]): -16.47%

Structure (SMILES): CC(=O)NCc1nnn2c1CN(c1ncc(C)cn1)CCC2
- Percent Effect (30.3 µM, […]): 22.68%

Structure (SMILES): O=C(NC[C@]12COC[C@H]1CN(Cc1nccs1)C2)c1cscn1.O=C(O)C(F)(F)F
- Percent Effect (30.3 µM, […]): 14.84%
